Compound activity as filed in PubChem BioAssay.
HCMV antiviral: qHTS Assay for inhibitors of the human cytomegalovirus (HCMV); activity change, negative = inhibition, % at 57.5 µM; HFF cells, HCMV-luciferase reporter, 72 h; stronger effect = lower value; AID 1259415, 2018; actives 4.5% (n = 410,000); in the data active means activity change below about -60%; inconclusive means no clear call, values can overlap the other calls; inactive means above about -39%
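Luciferase read-out from HCMV-luciferase-infected HFFs (MOI 1 PFU/cell) 72 h post infection at 37C; compounds added after 16 h cell attachment; activity normalized between buffer-only basal and Salinomycin (10uM) inhibitor controls.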
Marburg entry inh: qHTS for inhibitors of binding or entry into cells for Marburg Virus; Marburg virus pseudotyped entry inhibition, cell reporter; Potency, µM (titrated, usually from 37.8 µM), for the others: at the top dose activity change, negative = inhibition, most hits filed as inhibitors; actives 1.8% (n = 300,000); AID 540276, 2011; calls by dose curve; tested in HEK293 cells; further: potency means the concentration at half of the fitted maximal effect
Lassa entry inh: qHTS for Inhibitors of binding or entry into cells for Lassa Virus. Lassa virus pseudotype entry inhibition, cell reporter. Potency, µM (top dose mostly 37.9 µM), for inactives: at the top dose activity change, negative = inhibition, actives largely listed as inhibitors. actives 1.2% (n = 300,000); calls by dose curve; tested in HEK293 cells; further: potency means the concentration at half of the fitted maximal effect; nearly all actives have a fitted effect of over 50% in size
HCV inh: qHTS Assay for Inhibitors of Hepatitis C Virus (HCV). Potency, µM (titrated, usually from 41.8 µM), for inactives: at the top dose activity change, negative = inhibition, most hits filed as inhibitors. actives 3.4% (n = 340,000). Huh7.5.1 HCVcc-Cre infection, luciferase reporter, 44 h. AID 651820, 2012; active means well fitted inhibition curve with a large enough effect; inconclusive means small, poorly fitted or top-dose-only effect, or another doubt; inactive means no such curve, though single readings can be large or run the other way; further: potency means the concentration at half of the fitted maximal effect
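Cells seeded at 1,000/well and cultured 4 h, then compounds added followed by HCVcc-Cre virus (~0.5 moi). After 44 h further culture, luciferase substrate was added, plates held 15 min at room temperature, and luminescence read for 15 sec.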
FMDV antiviral: High Throughput Screening for Foot and Mouth Disease Virus Antivirals; actives 1.2% (n = 410,000); FMDV antiviral cell-based qHTS; Potency, µM (top dose mostly 57.9 µM), inactives show top-dose activity change, negative = inhibition, usual class: inhibitors; AID 1159524, 2015; calls by dose curve; tested in HEK293T cells; further: read-out not given here; potency means the concentration at half of the fitted maximal effect; nearly all actives have a fitted effect of over 45% in size
The depositor's hits bear a star; ? = inconclusive; . = no result shown; ! = not active in a repeat; [ ] = remark or other dose. A selection: hits, their analogues and other compounds. The true share with any hit is near 7.9%. On the % scale 0 is the no-effect control and ±100 the full control effect.

SMILES | HCMV antiviral | Marburg entry inh | Lassa entry inh | HCV inh | FMDV antiviral
O=C(O)c1ccc(CSCc2ccccc2)o1 | -85* | . | . | . | -13%
Nc1ccc(-c2nc3ccc(C(=O)O)cc3s2)cc1 | -85* | 0.46µM* | 0.46µM* | 13% | ?
COc1ccc(CNC(=O)C(Cc2ccccc2)NS(=O)(=O)c2ccc3c(c2)CCN3C(C)=O)cc1 (stereo not drawn) | -13 | ? | -11%[46.1 µM] | . | 19%
CCN(CC)c1ccc(C(=O)OCC(=O)Nc2ccccc2-c2ccccc2)cc1 | -12 | ? | ? | 8.9µM* | 18µM*
CNC(=O)COC(=O)c1ccccc1NC(=O)c1ccco1 | -101* | . | . | -10% | -14%
COc1ccc(-c2nnc3sc(COc4ccc(C)cc4)nn23)cc1 | -3 | -1% | 13µM* | 23% | -3%
CCn1c2ccccc2c2cc(NC(=O)CNCc3ccccc3OC)ccc21 | 0 | 5.6µM* | ? | ? | -5%
CCOC(=O)N1CCc2c(sc(NCc3cccc(F)c3)c2C(=O)Nc2ccc(OC)cc2OC)C1 | -87* | . | ? | . | -9%
CC(C)c1nnc(NC(=O)c2nc(S(=O)(=O)Cc3ccccc3)ncc2Cl)s1 | -110* | ? | ? | ? | 4.5µM*
COCCN(C(=O)CCC(=O)Nc1nccs1)C(C(=O)NC(C)(C)C)c1ccc(F)cc1 (stereo not drawn) | 9 | 1%[46.1 µM] | 14% | 16% | -3%
COc1ccc2c(c1)c(=O)c(C(=O)c1ccccc1)cn2CC(=O)Nc1ccc2c(c1)OCO2 | -103* | 0%[46.1 µM] | 1%[46.1 µM] | . | -11%
CCCCCCC[n+]1ccc(-c2cc[n+](CCCCCCC)cc2)cc1 | -101* | ? | -27% | ? | -7%
CCCOc1ccc(C(=O)NNC(=S)NC(=O)c2cccs2)cc1 | ? | 11µM* | ? | ? | 0%
CCOC(=O)c1c(-c2ccccc2)csc1NC(=O)CSc1nc(C)cc(C)n1 | -82* | ? | ? | ? | ?
CC(NC(=O)c1c2c(nc3ccccc13)C(=O)N(C1CCCCC1)C2)c1ccccc1 (stereo not drawn) | 11 | . | ? | . | -20%
COc1cccc(NC(=O)c2ccc(-c3nc(COc4ccccc4)c(C)o3)cc2)c1 | -66* | . | 1%[46.1 µM] | . | ?
CN(C)S(=O)(=O)c1cccc(NC(=O)c2cccc(S(=O)(=O)N3CCc4ccccc43)c2)c1 | -95* | . | . | 11µM* | ?
Cc1c(C(=O)Nc2cc(F)cc(F)c2)cnn1-c1ccccc1 | 43 | . | . | 11µM* | 44%
CCC(C(=O)Nc1nnc2n1CCS2)c1ccccc1 (stereo not drawn) | 14 | . | -9%[46.1 µM] | . | 0%
COc1ccc(CNC(=O)N2CCN(S(=O)(=O)c3ccc(C)cc3C)CC2)cc1 | 29 | -23% | -12% | ? | -6%
Cc1ccc(C2C=C(c3ccc(Cl)cc3)Nc3nc(NC(=O)c4ccco4)nn32)cc1 (stereo not drawn) | -62* | ? | -18%[46.1 µM] | . | ?
C#CC[N+]1(CC#Cc2ccccc2)CCCCC1 | 0 | 19%[46.1 µM] | -2% | 18% | -7%
O=[N+]([O-])c1ccccc1/C=N/NC1=NCCN1 | 14 | -2% | 27% | 8% | -2%
CCCCN1C(=O)C(O)(CC(=O)c2ccc(C(C)(C)C)cc2)c2ccccc21 (stereo not drawn) | ? | ? | 5%[46.1 µM] | . | 0%
COc1ccc(C)cc1S(=O)(=O)Nc1cccc(-c2ccc(N3CCCCCC3)nn2)c1 | -18 | . | . | 10µM* | 8%
SMILES | HCMV antiviral | Marburg entry inh | Lassa entry inh | HCV inh | FMDV antiviral
O=C(C1=NNCC1c1ccccc1)C1CO1 (stereo not drawn) | -69* | -32% | -16% | 11% | -25%
COc1cc(/C=C/C(=O)N2CCC=CC2=O)cc(OC)c1OC | -97* | . | . | 32µM* | ?
O=C(Nc1ccc(F)cc1F)c1csc(-c2ccccc2)n1 | 36 | 29%[46.1 µM] | 6% | ? | 35%
CCOC(=O)N1CCN(C(=O)CSc2nnc(-c3cc(OC)ccc3OC)o2)CC1 | 11 | ? | -8% | 10µM*! | ?
O=C(c1ccc(Cl)c(S(=O)(=O)N2CCCCC2)c1)N1CCN(Cc2ccccc2)CC1 | -61* | -5% | ? | ? | 0%
COC(=O)c1scc(C)c1NC(=O)c1ccc(Cl)cc1 | . | -4% | 5% | ? | -20%
CCCOc1cccc(C2c3c(oc4ccccc4c3=O)C(=O)N2c2nncs2)c1 (stereo not drawn) | -16 | 28%[46.1 µM] | 7%[46.1 µM] | . | -12%
COC(=O)c1cn(C(=O)c2ccc(F)cc2)c2ccccc12 | -1 | . | . | 4% | -3%
CCOC(=O)[C@@]1([C@@H](NC(=O)OC)c2cccc(C)c2)CCCC1=O | . | 26%[14.2 µM] | . | . | .
CN(C)c1cccc2c1c(NC(=O)Nc1ccc(F)cc1F)nn2C | -63* | . | . | ? | -6%
COc1cc(NS(=O)(=O)c2ccc(-c3cc(C)no3)cc2)cc(OC)c1 | -85* | . | -17%[46.1 µM] | . | -5%
CCCC(=O)NC(NC(=S)Nc1ccc(N=Nc2ccccc2)cc1)C(Cl)(Cl)Cl (stereo not drawn) | -70* | ? | ? | 10µM* | ?
Cc1cc(C(=O)COC(=O)c2ccc(NC(=O)CC#N)cc2)c(C)n1CC(F)(F)F | -2 | . | . | . | 36%
Cc1cc2nc(/C=C/c3nc4cc(C)c(C)cc4[nH]3)[nH]c2cc1C | 20 | . | . | -5% | 5%
CC(=O)C(C)Oc1ccc2c3c(c(=O)oc2c1)CCCC3 (stereo not drawn) | 62 | ? | 26% | ? | 6%
COc1ccc(NC(=O)Cn2c(=O)n(CCc3ccccc3)c(=O)c3sc4ccccc4c32)cc1 | 31 | 21%[46.1 µM] | -4%[46.1 µM] | . | 36%
Nc1cccc(Nc2nc(OC(C(F)(F)F)C(F)(F)F)nc(OC(C(F)(F)F)C(F)(F)F)n2)c1 | -107* | ? | ? | ? | -24%
CCOc1ccccc1C(=O)N[C@H](C(=O)OCc1cc([N+](=O)[O-])cc2c1OCOC2)C(C)C | -4 | 11µM* | ? | 20µM* | -30%
CCN(CCCNC(=O)Cn1ncc2c3ccccc3n(C)c2c1=O)c1cccc(C)c1 | 21 | -14%[46.1 µM] | 24%[46.1 µM] | . | -16%
CC(C)(C)c1ccc(C(=O)Nc2ccc(CC(=O)O)cc2)o1 | -74* | ? | 2.3µM* | -4% | 0.79µM*
CC(C)(C)c1ccc(C(=O)Nc2ccc(S(N)(=O)=O)cc2)cc1 | -37 | 2%[46.1 µM] | ? | 22µM* | -22%
Cc1nc2ncnn2c(N2CCCC(C(=O)Nc3ccccc3Br)C2)c1C (stereo not drawn) | -64* | -18%[46.1 µM] | ? | ? | ?
O=C(NCCc1c[nH]c2ccccc12)C(=O)NCC1OCCCN1S(=O)(=O)c1cccs1 (stereo not drawn) | -19 | 10%[46.1 µM] | ? | ? | ?
O=C(O)c1cccc(COc2ccc3c(c2)CCC3)c1 | 0 | ? | 0.37µM* | 18% | 2.8µM*
Cc1ccc2[nH]c(O)c(N=Nc3ccc(S(N)(=O)=O)cc3)c2c1 | . | . | 4µM* | . | .
